Source: PubChem BioAssay
The source made the active and inactive calls.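 The calls were made as follows, unless noted: active = inhibition above 20% together with a positive visual image hit; inconclusive = visual image hit but inhibition not above 20%; inactive = no visual image hit.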

Key:
[1] = inhibitors of TNFa-induced NFkB p65 translocation, primary screen, imaging, HUVEC, MLSMR starter and 10KST1 sets (AID 438); details: HUVEC TNFa-induced p65 nuclear translocation; cell count: measured here: nuclei count (cytotoxicity indicator), at 2.08 µM; inhibition: at 2 µM, stronger effect = higher value, 0% TNFa-plus-vehicle, 100% no-TNFa wells;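 also: compound added about 3h40 before a 20 min TNFalpha stimulation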;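 as to inhibition: signal is the nuclear over cytoplasmic p65 intensity ratio per well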
[2] = reduction of polyQ htt aggregates in cells – imaging, exon1htt(103Q)mCFP cells, high-content imaging, primary screen (AID 483;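 active = visual image review flags a hit and inhibition of aggregation exceeds 20%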;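 also: compound exposure lasted 3 days before fixation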;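 as to nuclei count: percent of the per-plate median nuclei count of sample wells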); details: exon1htt(103Q)mCFP cell line, aggregate imaging, at 2 µM; inhibition of aggregation: stronger effect = higher value; nuclei count: measured here: cell count, toxicity
[3] = endothelial E-selectin expression blockers – imaging, HUVEC, immunofluorescence, MLSMR starter and 10KST1 sets, primary screen (AID 487;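 active = visually confirmed hit in the image check and inhibition above 20%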;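 as to inhibition: signal is fraction of cell area covered by stained E-selectin grains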;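 as to nuclei count: 100% = median nuclei count of all wells on the same plate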); details: HUVEC TNFalpha-induced E-selectin immunofluorescence imaging, at 2 µM; inhibition: stronger effect = higher value; nuclei count: measured here: cell number, toxicity
[4] = molecular target: Voltage-gated potassium channel subunit beta-2 (Rattus norvegicus) (UniProt P62483); experiment: inhibitors of rat Kvbeta2 reductase activity – biochemical, NADPH fluorescence, primary screen (AID 622;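 active = fluorescence slope higher than the sample average by over 3 SD, cut at about -0.22 in these data, passing the limit was not always enough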;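 also: slope of raw intensity against log time taken from 70 to 1610 s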); details: recombinant KvBeta, 4-cyanobenzaldehyde reduction, at 10 µM, stronger effect = higher value
[5] = molecular target: Voltage-gated potassium channel subunit beta-2 (Rattus norvegicus) (UniProt P62483); experiment: enhancers of rat Kvbeta2 NADPH turnover – biochemical, NADPH fluorescence, primary screen (AID 623;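 active = NADPH fluorescence slope more negative than the mean of all samples by about 3 SD, 99.7% confidence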;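 also: fluorescence intensity change per second fitted from 20 to 320 s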); details: Recombinant KvBeta, NADPH fluorescence decrease slope, 10 min; at 10 µM; stronger effect = lower value
[6] = molecular target: Alpha-2C adrenergic receptor (Homo sapiens) (UniProt P18825); experiment: compounds altering alpha2C-coupled GIRK flux – cell-based, HEK293 alpha2C/GIRK1/2, thallium flux, primary screen (AID 624;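 active = fluorescence slope after compound addition differing from the mean of all screened samples at 99.7% confidence, in either direction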;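 also: slope of fluorescence ratio to pre-addition baseline per second over 15 to 24 s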); details: thallium flux BTC fluorescence, at 10 µM, actives lie on both sides
[7] = blockers of RIG-like receptor reporter activation – cell-based, Sendai virus stimulus, luciferase, 10K MLSCN set, TLR/RLR signaling modifier project, primary screen (AID 602276;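 active = inhibition at or above 50% at 10 µM; inactive = inhibition below 50%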;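 also: firefly luciferase from ISG56 promoter only with Renilla not read in this screen; 0% = Sendai virus plus DMSO and 100% = medium plus DMSO without virus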); details: HEK293 RL24 IRF3 luciferase reporter, at 10 µM, stronger effect = higher value
[8] = TLR3 IRF3 reporter activation blockers – cell-based, poly I:C stimulus, luciferase, 10K MLSCN set, primary screen (AID 602277;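 active = inhibition of the reporter signal at or above 50%; inactive = inhibition below 50%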); details: HEK293-TLR3 RL24 IRF3 luciferase reporter, at 10 µM, stronger effect = higher value

Sequence of Alpha-2C adrenergic receptor (Homo sapiens) (P18825 whole entry, looked up): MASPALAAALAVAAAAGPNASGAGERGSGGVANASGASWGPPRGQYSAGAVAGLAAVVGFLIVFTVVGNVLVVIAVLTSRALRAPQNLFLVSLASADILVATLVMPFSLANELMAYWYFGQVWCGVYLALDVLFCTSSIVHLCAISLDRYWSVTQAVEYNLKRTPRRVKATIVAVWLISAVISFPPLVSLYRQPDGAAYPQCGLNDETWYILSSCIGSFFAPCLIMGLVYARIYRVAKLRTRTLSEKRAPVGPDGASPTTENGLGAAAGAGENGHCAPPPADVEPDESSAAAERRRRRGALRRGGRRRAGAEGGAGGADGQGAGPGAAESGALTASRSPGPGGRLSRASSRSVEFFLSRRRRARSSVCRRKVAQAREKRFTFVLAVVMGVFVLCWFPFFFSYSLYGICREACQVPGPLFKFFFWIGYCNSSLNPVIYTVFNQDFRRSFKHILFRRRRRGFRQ
Sequence of Voltage-gated potassium channel subunit beta-2 (Rattus norvegicus) (P62483 whole entry, looked up): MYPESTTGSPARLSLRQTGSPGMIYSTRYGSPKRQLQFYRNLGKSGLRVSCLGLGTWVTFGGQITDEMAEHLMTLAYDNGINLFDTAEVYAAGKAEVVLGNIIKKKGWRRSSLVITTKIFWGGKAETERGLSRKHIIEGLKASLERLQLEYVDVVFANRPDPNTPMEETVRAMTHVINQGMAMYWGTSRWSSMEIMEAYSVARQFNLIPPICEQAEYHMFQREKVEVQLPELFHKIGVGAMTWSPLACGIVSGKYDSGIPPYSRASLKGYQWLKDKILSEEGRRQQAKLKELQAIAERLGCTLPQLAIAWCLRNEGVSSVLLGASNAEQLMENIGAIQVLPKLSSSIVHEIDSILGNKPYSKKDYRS

SMILES | cell count [1] | inhibition [1] | inhibition of aggregation [2] | nuclei count [2] [%] | inhibition [3] | nuclei count [3] [%] | fluorescence slope [4] | NADPH fluorescence slope [5] | slope [6] | inhibition [7] | inhibition [8]
Cn1c(=O)c2c(nc(CN3CCc4ccccc4C3)n2Cc2cccc(Cl)c2)n(C)c1=O | 646 | 8% (inactive) | 0.6% (inactive) | 102 | -22.8% (inactive) | 124 | -0.575 (inactive) | -4.8e-05 (inactive) | 0.00753 (inactive) | 19.5% (inactive) | -58.7% (inactive)
CCSc1nc2ccccc2n1CCC(=O)O | 615 | -62.2% (inactive) | 1.9% (inactive) | 85.7 | -96.2% (inactive) | 111 | -0.49 (inactive) | -0.000157 (inactive) | 0.00453 (inactive) | 10.2% (inactive) | 18.3% (inactive)
O=c1oc2ccccc2c(O)c1CN1CCCCC1 | 361 | 2.9% (inactive) | 4.9% (inactive) | 48.1 | -83.3% (inactive) | 117 | -0.407 (inactive) | -6.8e-05 (inactive) | 0.00535 (inactive) | 15.4% (inactive) | 8.62% (inactive)
COc1ccc2cc(CN(CCO)C(=O)c3ccc(Br)cc3)c(=O)[nH]c2c1 | 333 | 5.3% (inactive) | -21.4% (inactive) | 119 | -33% (inactive) | 118 | -0.613 (inactive) | -4.6e-05 (inactive) | 0.00437 (inactive) | 11.6% (inactive) | 0.693% (inactive)
O=C(Nc1cccc2ccccc12)c1ccc(Br)o1 | 638 | 5.6% (inactive) | 7.9% (inactive) | 104 | 18.2% (inactive) | 94.7 | -0.437 (inactive) | -1.5e-05 (inactive) | 0.00359 (inactive) | 2.74% (inactive) | 19.8% (inactive)
CC(C)CCSc1nc2c(c(=O)[nH]c(=O)n2C)n1CCCc1ccccc1 | 618 | -5.9% (inactive) | 26.4% (inactive) | 103 | -34.8% (inactive) | 120 | -0.414 (inactive) | -4.8e-05 (inactive) | 0.00519 (inactive) | 10.3% (inactive) | 29.8% (inactive)
O=C1c2ccccc2C(Nc2ccc3c(c2)OCO3)N1Cc1ccc2c(c1)OCO2 (stereo not drawn) | 529 | -8.5% (inactive) | -8.3% (inactive) | 63.8 | -0.3% (inactive) | 107 | -0.398 (inactive) | -2.6e-05 (inactive) | 0.00394 (inactive) | -3.95% (inactive) | 27.2% (inactive)
O=C(CC(Cc1ccccc1)C(=O)O)NCCc1ccc2c(c1)OCO2 (stereo not drawn) | 775 | -6.3% (inactive) | -0.6% (inactive) | 107 | -161% (inactive) | 145 | -0.424 (inactive) | -3.2e-05 (inactive) | 0.00395 (inactive) | -2.67% (inactive) | 23.4% (inactive)
Cc1cc(C)n(C(=O)CCCCCC(=O)n2nc(C)cc2C)n1 | 440 | 5.5% (inactive) | 1.5% (inactive) | 116 | -195% (inactive) | 116 | -0.524 (inactive) | 8.7e-06 (inactive) | 0.0053 (inactive) | 18.5% (inactive) | 26.3% (inactive)
O=C(NCc1cccs1)C1CC(c2ccccc2O)=NO1 (stereo not drawn) | 347 | 1.7% (inactive) | -11.8% (inactive) | 104 | -122% (inactive) | 108 | -0.601 (inactive) | -2.2e-05 (inactive) | 0.00342 (inactive) | 12.7% (inactive) | 67.7% (active)
CCC1(CC)C(=O)N(C)C(=O)NC1=NCc1ccccc1 | 512 | -4.7% (inactive) | -9.9% (inactive) | 107 | 24.4% (inactive) | 96.9 | -0.334 (inactive) | 2e-05 (inactive) | 0.0048 (inactive) | 18.2% (inactive) | 12.1% (inactive)
O=C(Cn1cnc2c(cnn2-c2ccc(F)cc2)c1=O)N1CCN(c2ccccc2)CC1 | 341 | -6% (inactive) | -0.4% (inactive) | 90.7 | -79.8% (inactive) | 108 | -0.506 (inactive) | -2.6e-06 (inactive) | 0.00638 (inactive) | 4.22% (inactive) | 8.47% (inactive)
COc1ccc(CCNC(=O)c2cnn3ccccc23)c(OC)c1OC | 779 | -4.5% (inactive) | -37.7% (inactive) | 108 | -59.3% (inactive) | 115 | -0.558 (inactive) | -4.4e-06 (inactive) | 0.00687 (inactive) | 1.42% (inactive) | -10.8% (inactive)
O=C(CSc1nc(O)cc(=O)n1-c1ccccc1)N1CCCCC1 | 635 | -8.1% (inactive) | -16.4% (inactive) | 103 | -85.5% (inactive) | 109 | -0.536 (inactive) | -5.1e-05 (inactive) | 0.00543 (inactive) | 12.3% (inactive) | 21% (inactive)
COC(=O)CN1C(=O)C(O)(CC(=O)c2ccc(C)cc2)c2cc(Br)ccc21 (stereo not drawn) | 612 | 2.9% (inactive) | -6% (inactive) | 94.5 | -49.2% (inactive) | 113 | -0.436 (inactive) | -4.5e-05 (inactive) | 0.00497 (inactive) | 4.14% (inactive) | -1.15% (inactive)
CCOCC(=O)Nc1ccc(S(=O)(=O)N2CCOCC2)cc1 | 283 | -3.2% (inactive) | 16.5% (inactive) | 89.1 | -6.7% (inactive) | 73.9 | -0.418 (inactive) | 5.9e-06 (inactive) | 0.00604 (inactive) | 12% (inactive) | 19.7% (inactive)
CCOc1ccc(N(CC(=O)Nc2ccc(F)c(F)c2)S(=O)(=O)c2c(C)noc2C)cc1 | 758 | -0.6% (inactive) | 25.8% (inactive) | 130 | -35.5% (inactive) | 109 | -0.521 (inactive) | -4.9e-05 (inactive) | 0.00774 (inactive) | 13% (inactive) | 30.3% (inactive)
c1ccc(CSCc2cn3ccsc3n2)cc1 | 664 | 1.2% (inactive) | 5.1% (inactive) | 107 | -84.7% (inactive) | 131 | -0.583 (inactive) | -4.2e-05 (inactive) | 0.00621 (inactive) | -50.3% (inactive) | -132% (inactive)
COc1cccc(NC(=O)c2nnn(Cc3ccc(Br)cc3F)c2N)c1 | 674 | -2.8% (inactive) | 28.1% (inactive) | 109 | -61.5% (inactive) | 108 | -0.484 (inactive) | -4e-05 (inactive) | 0.00669 (inactive) | 16.4% (inactive) | 9.8% (inactive)
COC(=O)c1ccc(COc2ccc(C3C4=C(CCCC4=O)Nc4onc(C)c43)cc2)cc1 (stereo not drawn) | 303 | -4.7% (inactive) | -8.3% (inactive) | 112 | -68.7% (inactive) | 118 | -0.479 (inactive) | -1.7e-05 (inactive) | 0.00693 (inactive) | -12.9% (inactive) | -23% (inactive)
CC(=O)Nc1nc2c(c3c1c(=O)oc1ccccc13)CC(C)CC2 (stereo not drawn) | 509 | -11.6% (inactive) | 14.7% (inactive) | 61.9 | 13.1% (inactive) | 82.7 | -0.457 (inactive) | -1.3e-05 (inactive) | 0.00575 (inactive) | 12.8% (inactive) | 32.3% (inactive)
CCCc1cc(C(=O)Nc2sc(C)c(C)c2C(=O)OCC)no1 | 856 | 2.3% (inactive) | 2.1% (inactive) | 126 | -79.7% (inactive) | 114 | -0.229 (inactive) | -5.5e-06 (inactive) | 0.00716 (inactive) | 8.68% (inactive) | 31.8% (inactive)
COc1ccc2ccccc2c1CN1CCCC(CO)C1 (stereo not drawn) | 745 | 3.4% (inactive) | 4.4% (inactive) | 110 | 53% (inactive) | 97.2 | -0.422 (inactive) | -8.2e-05 (inactive) | 0.00503 (inactive) | 16% (inactive) | 35.4% (inactive)
O=C(c1cccs1)N(Cc1ccco1)Cc1cc2ccccc2[nH]c1=O | 420 | 6.2% (inactive) | -7.1% (inactive) | 107 | -40% (inactive) | 84.3 | -0.343 (inactive) | -3.2e-05 (inactive) | 0.00483 (inactive) | -11% (inactive) | -8.09% (inactive)
O=C(Nc1cccc(F)c1)c1cccc(S(=O)(=O)N2CCOCC2)c1 | 566 | 3% (inactive) | -14% (inactive) | 94.3 | -38.9% (inactive) | 92.1 | -0.504 (inactive) | -5.2e-05 (inactive) | 0.00763 (inactive) | 10.5% (inactive) | 98.3% (active)
Cc1cc(NCCN2CCOCC2)n2nc(C)c(-c3ccccc3)c2n1 | 685 | -8.9% (inactive) | -34.5% (inactive) | 118 | -43.4% (inactive) | 110 | -0.573 (inactive) | -2.5e-05 (inactive) | 0.00587 (inactive) | 4.53% (inactive) | 3.88% (inactive)
CC(=O)N1c2c(cc(Br)cc2S(=O)(=O)NCC2COc3ccccc3O2)CC1C (stereo not drawn) | 651 | -0.5% (inactive) | 19.1% (inactive) | 104 | -47.6% (inactive) | 116 | -0.53 (inactive) | -7.4e-05 (inactive) | 0.00624 (inactive) | 13.1% (inactive) | 10.4% (inactive)
COc1ccccc1C1/C(=C(/O)c2ccccc2)C(=O)C(=O)N1CC(C)C (stereo not drawn) | 430 | -3.3% (inactive) | -2% (inactive) | 112 | -43.1% (inactive) | 124 | -0.629 (inactive) | -2.2e-05 (inactive) | 0.00652 (inactive) | 11.4% (inactive) | 20.6% (inactive)
